KLF5 inhibitor: KLF5 expression inhibitors, primary screen, DLD-1 cells, luminescence. DLD-1 KLF5 promoter-luciferase reporter. inhibition, % at 5 µM. 0.23% of 290,000 active. AID 1700, 2009;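 active = inhibition above a per-plate limit of that plate's mean compound inhibition plus 3 SD, cut at about 60% in these data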;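 note: 0% = DMSO wells and 100% = LY294002 at 200 µM; higher means less KLF5 promoter-driven luciferase light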
IEC-6 cytotox: cytotoxicity in IEC-6 intestinal epithelial cells, primary screen, cytotoxicity control for KLF5 inhibitor project, cell-based, luminescence | IEC-6 cytotoxicity, luminescence viability | inhibition, % at 5 µM | 0.78% of 290,000 active | AID 1825, 2009;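 note: 0% = plate median of test compound wells and 100% = cytotoxic reference compound wells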
BaF3 parental: parental Ba/F3 cell viability inhibition, counter-screen for JAK2V617F inhibitor project, murine pro-B, CellTiter-Glo luminescence. AID 1486, 2009. CellTiter-Glo ATP luminescence. 1.1% of 220,000 active. inhibition, % at 5.6 µM;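 active = inhibition above a per-campaign cutoff, the mean inhibition of all tested compounds plus 3 SD, cut at about 27% in these data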;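 note: 0% = DMSO wells and 100% = JAK Inhibitor I control wells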
APP transl inh: inhibitors of APP translation via 5'UTR reporter, primary screen, APP 5'UTR luciferase, SH-SY5Y cells; SH-SY5Y APP 5'UTR-luciferase reporter, luminescence; inhibition, % at 2 µM; 0.82% of 190,000 active;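 active = inhibition above a set limit, derived from the sample mean plus 3 SD, cut at about 45% in these data; inconclusive = one replicate passes the limit while the other fails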
aSyn UTR inh: MLPCN primary screen, SNCA 5' untranslated region | inhibition, % (tested at 7.5 µM) | 0.82% of 300,000 active | AID 1813, 2009 | alpha-synuclein 5'UTR reporter, inhibitor activity; in the data active = inhibition above about 60%; inconclusive = no clear call, values can overlap the other calls;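 note: H4 neuroglioblastoma cells stably carrying SNCA 5'UTR luciferase fusion; 0% = DMSO wells and 100% = positive control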
Ba/F3 V617F tox: reduced viability of JAK2V617F-dependent Ba/F3 cells, primary screen, JAK2V617F inhibitor project, cell-based, Ba/F3 EpoR-JAK2V617F, luminescence | ATP luminescence | inhibition, % at 5.6 µM | 1.1% of 220,000 active | AID 1446, 2008;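 active = inhibition above the campaign mean plus 3 SD over all tested compounds, cut at about 24% in these data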;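 note: cytokine-independent growth of Ba/F3 cells driven by EpoR plus mutant JAK2; 0% = DMSO-treated cells and 100% = JAK inhibitor I control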
IEC-6 tox confirm: cytotoxic compounds in IEC-6 epithelial cells, confirmation, cytotoxicity control, cell-based, luminescence. 63% of 1,900 active. inhibition, % at 5 µM. IEC-6 rat intestinal epithelial viability. shares compounds with IEC-6 cytotox;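 note: 0% = vehicle and 100% = reference cytotoxic drug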
Active calls of the source: *; ? = inconclusive; nt = no result given. Sampled rows, rich in hits. Any-hit rate of the full collection: about 2.2%. Cut-off read from the data, not from the text of the source, unless noted: active = inhibition above about 22%; inactive = the rest.

SMILES | KLF5 inhibitor | IEC-6 cytotox | BaF3 parental | APP transl inh | aSyn UTR inh | Ba/F3 V617F tox | IEC-6 tox confirm
COc1ccc(C(=O)Nc2ccc3c(c2)C(=O)c2ccccc2C3=O)cc1OC | -47 | -4 | 6 | -25 | -9 | -2 | nt
O=C1C(Cl)=C(Nc2ccc(O)cc2)C(=O)c2ccccc21 | 48 | 102* | 59* | nt | -59 | 39* | 56*
O=C(CCCl)Nc1nc2c(s1)CCc1ccccc1-2 | -14 | 30* | nt | nt | 33 | nt | 18
CCn1c(Cl)c(C=O)s/c1=N\S(=O)(=O)c1ccccc1 | 22 | 96* | 103* | nt | -55 | 99* | 91*
Cc1ccc(Nc2nc(N)nc(-c3oc4ccccc4c3C)n2)cc1 | 58 | 83* | 76* | 92* | 91* | 76* | 79*
O=C(CSc1nnc(-c2cccnc2)o1)Nc1nccs1 | nt | nt | nt | nt | -59 | nt | nt
COc1cc(C2NC(=O)CCC2[N+](=O)[O-])cc(OC)c1OC (stereo unspecified) | -12 | -1 | nt | nt | 9 | nt | nt
CCc1nnc(N/N=C/c2c(F)cccc2Cl)n1N | -17 | 1 | nt | nt | -1 | nt | nt
Cc1ccc2[nH]c(CNC(=O)c3ccc(F)cc3)cc2c1 | -48 | 1 | nt | nt | -29 | nt | nt
O=C(Nc1ccnn1C1CCN(Cc2ccccc2OC(F)F)CC1)c1cccnc1 | -14 | 0 | nt | nt | -13 | nt | nt
COc1cc(OC)cc(C(=O)NCC(=O)Nc2ccc(-c3ccccc3)cc2)c1 | -14 | 30* | nt | nt | -195 | nt | 9
COc1ccccc1NS(=O)(=O)c1ccc(-c2cc(C)no2)s1 | 27 | 40* | nt | nt | -102 | nt | 17
CCOC(=O)N1CCc2c(sc3c2c(=O)n(-c2ccc(CC)cc2)c(=O)n3CC(=O)NCC2CCCO2)C1 (stereo unspecified) | -2 | 26* | nt | nt | 30 | nt | 8
O=C(Cc1ccc(Cl)cc1)NCCc1c[nH]c2ccccc12 | -11 | 5 | nt | nt | -10 | nt | nt
CCC(C)[C@H]1CNCCN1CCc1cccc(F)c1 (stereo partly specified) | nt | nt | nt | nt | 3 | nt | nt
Cc1cc(C(C)(C)C)cc(C)c1C[n+]1ccc2ccccc2c1 | -21 | 28* | nt | nt | 7 | nt | 22*
CCCCCCCN(C(=O)CCl)c1cccc(C)c1 | 13 | 6 | 10 | -5 | -31 | 7 | nt
COc1ccc(CC(=O)Nc2ccc(-c3cn4ccc(C)cc4n3)cc2)cc1 | -71 | 7 | 4 | -41 | -110 | 0 | nt
CN1CCN(CC(=O)N2c3ccccc3C(C)(c3ccc(Cl)cc3)CC2(C)C)CC1 (stereo unspecified) | -20 | 0 | 6 | 3 | -30 | 2 | nt
Cc1cc(C(=O)NC2CCCc3c2cnn3-c2ccc(C)c(C)c2)n(C)n1 (stereo unspecified) | 21 | 38* | nt | nt | 6 | nt | 27*
COc1ccc(/C=C/C(=O)c2cc(F)ccc2OC(=O)c2ccccc2)cc1OC | 56 | 46* | 1 | 90* | 67* | 0 | 37*
Cc1onc(-c2ccccc2)c1C(=O)NC(=S)NNC(=O)c1ccc(O)cc1 | 4 | 2 | 7 | 18 | 32 | 0 | nt
COc1ccc(N2CC(O)=C(c3nc4ccccc4s3)C2=N)cc1 | -24 | 4 | 4 | -14 | 6 | 3 | nt
COc1ccc(-c2cc(C(=O)N/N=C(\C)c3cccnc3)c3cc(C)ccc3n2)cc1OC | -9 | 34* | nt | nt | -14 | nt | 19
COc1cc(S(=O)(=O)NCc2ccncc2)ccc1Br | -11 | 9 | nt | nt | -8 | nt | nt
SMILES | KLF5 inhibitor | IEC-6 cytotox | BaF3 parental | APP transl inh | aSyn UTR inh | Ba/F3 V617F tox | IEC-6 tox confirm
CC(=O)Nc1nn(C)c2nc3ccc(C)cc3cc12 | -31 | 1 | nt | nt | 4 | nt | nt
Cc1ccsc1/C=N/NC(=O)C(N)=O | -35 | -3 | 5 | -26 | -57 | -1 | nt
Cc1ccc(Cl)cc1NC(=S)N/N=C/c1cccc2ccccc12 | 45 | 79* | 76* | nt | 38 | 78* | 67*
CCN1CCN(c2nc(Nc3cccc(OC)c3)nc(N)c2[N+](=O)[O-])CC1 | 13 | 24* | nt | nt | -86 | nt | 8
C=CCOc1c(Cl)cc(CNc2ccc(N(C)C)cc2)cc1OC | -5 | -8 | 3 | -67 | -17 | -5 | nt
CN(CC(=O)Nc1c(Cl)cccc1Cl)C(=O)c1cc(S(=O)(=O)N(C)C)ccc1N1CCCC1 | nt | nt | nt | nt | -3 | nt | nt
C#CCNC(=O)C1=C[C@H](c2ccc(Br)cc2)[C@@H](CCCO)[C@H](OCC)O1 | -18 | 1 | 1 | 8 | 12 | 0 | nt
CC(Nc1ncnc2ccccc12)c1ccccc1 (stereo unspecified) | -49 | 28* | nt | nt | 47 | nt | 27*
CC(C)OCCCNC1=C(Cl)C(=O)c2ccccc2C1=O | -29 | 51* | 2 | nt | -44 | -5 | -3
COc1ccc2[nH]c3c4c(ccc3c2c1)C(=O)C=CC4=O | -22 | 57* | 8 | nt | nt | 46* | 10
COc1ccc(OCc2cc(C(=O)NC3CCOC(C)(C)C3)no2)c2ccccc12 (stereo unspecified) | -32 | 42* | nt | nt | -183 | nt | 1
Cc1cccc2c(C(=O)N3CCN(c4ccccn4)CC3)cc(-c3cccc(Br)c3)nc12 | 0 | 29* | nt | nt | 6 | nt | 6
COc1ccc(NC2=Nc3cccc4cccc2c34)cc1 | -34 | 0 | 4 | 2 | -34 | -2 | nt
CCC(=O)Nc1cc(-c2nn(C)c(=O)c3ccccc23)ccc1N1CCOCC1 | 11 | 4 | 2 | -7 | 12 | -4 | nt
NS(=O)(=O)c1ccc(NC(=O)COC(=O)CCc2ccc(S(=O)(=O)N3CCOCC3)cc2)cc1 | -2 | 3 | -5 | nt | -11 | -2 | nt
O=C(N/C(=C\c1ccc(Br)cc1)C(=O)N1CCOCC1)c1ccc([N+](=O)[O-])cc1 | 5 | -10 | nt | nt | 1 | nt | nt
O=C(Nc1nc(-c2ccccn2)cs1)c1ccc2c(c1)OCCO2 | -99 | 28* | -2 | -110 | -2 | -1 | 20
O=C(O)c1cc(OCc2ccccc2)cc(OCc2ccccc2)c1 | -18 | -2 | nt | nt | 1 | nt | nt
Cc1nnc(N/N=C/c2ccc(-c3ccccc3F)o2)n1N | -98 | 102* | 8 | -36 | -107 | 5 | 5
CN(N=Nc1cccc([N+](=O)[O-])c1)c1cccc([N+](=O)[O-])c1 | -28 | -4 | 9 | -2 | -82 | -1 | nt
Cc1ccc(Nc2nc(C)c(CCC(C)C)c(=O)[nH]2)cc1 | -1 | -5 | 5 | -11 | -94 | 2 | nt
COc1cc2c(cc1OC)C(C)N(C(=O)c1cc(Cl)nc(Cl)c1)CC2 (stereo unspecified) | 43 | 39* | nt | nt | -105 | nt | 12

Compound activity deposited in PubChem BioAssay by several laboratories.
